Test results taken from PubChem BioAssay AID588398 (Broad Institute, 2011).
The campaign covered roughly 1,200 compounds. About 110 (9.2%) were called active. Roughly 8% stayed inconclusive and do not appear here.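 Rule for the calls: active = pathway reporter half-maximal dose under half the control reporter's, or control reporter unaffected while pathway reporter is inhibited; inconclusive = either signal flat at 30 to 70% inhibition or poorly fitted; inactive = the rest.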 Not all results are given here. Entries with a potency or affinity are not part of this list.

experiment: TES1-eGFP NF-kB reporter inhibition versus Tet-On dsRED, dose response, selectivity assay for LMP1 NF-kB inhibitor project, imaging, HEK293T, dual-color eGFP/dsRED, cherry-picks (AID 588398); settings: 48 h; HEK293T Tet-On dsRED counter-screen channel, at 19.5 µM (top of the series)

| Structure (SMILES) | outcome |
| --- | --- |
| COC(=O)[C@@]1(C)[C@H]2C(=O)N(Cc3ccccc3)C(=O)[C@H]2[C@H]2CN=C(SCc3ccc(Cl)cc3)N21 | inactive |
| Cc1cccc(NC(=O)c2cnc3ccccn3c2=O)c1 | inactive |
| COCCNC(=O)C1CCC(CNS(=O)(=O)c2ccccc2)CC1 (stereo unspecified) | inactive |
| NC(=S)NN=Cc1nccc2c(C(F)(F)F)cccc12 | inactive |
| NC(=S)NN=Cc1nccc2c(C(F)(F)C(F)(F)C(F)(F)F)cccc12 | inactive |
| O=C(Nc1ccccc1)c1cn2ccccc2n1 | inactive |
| COC(=O)CSc1ncnc2c1sc1nc3c(cc12)COC(C)(C)C3 | inactive |
| C[C@H](NC(=O)N1CCn2c1nc1ccccc12)C(=O)NCC1CCCO1 (stereo partly specified) | inactive |
| CCN(C(=O)c1cc(OC)c(OC)c(OC)c1)C1CCCCC1 | inactive |
| CCOC(=O)c1c(CSc2nc(C)cc(C)c2C#N)n(C)c2cc(Br)c(OC(C)=O)cc12 | inactive |
| CCCc1c(C(=O)N/N=C(\C)c2ccccn2)nnn1-c1nonc1N | inactive |
| CC(=NNC(=S)N1CCCCC1)c1cccc(C)n1 | inactive |
| CC(=NNC(=S)N1CCCCCC1)c1cccc2cccnc12 | inactive |
| COC(=O)c1ccc(COc2ccccc2/C=C/C(=O)c2ccc(OCC(=O)O)cc2)cc1 | inactive |
| COC(=O)c1ccccc1NC(=O)CC(=O)Nc1ccccc1C(=O)OC | inactive |
| COc1cccc(C(=O)N2CCN(c3nc4cc(C)cc(C)c4cc3C#N)CC2)c1 | inactive |
| Cc1cc(=O)[nH]c(NN=Cc2cc(Br)ccc2O)n1 | inactive |
| COc1ccc(N2C(=O)C(=O)/C(=C(/O)c3ccc(C)cc3)C2c2cccnc2)cc1 (stereo unspecified) | inactive |
| CCCC(=O)C1=C(O)C(C(=O)OC)C(C)(C)CC1=Nc1ccncc1 (stereo unspecified) | inactive |
| Cc1csc(N=Nc2ccc(N(C)C)cc2)[n+]1[O-] | inactive |
| Cc1ccc2c(c1)N(CC(=O)N1CCCC1)C(=O)c1cccnc1O2 | inactive |
| COc1ccccc1N1CCN(C(=O)CCC(=O)N2CCN(c3ccc(F)cc3)CC2)CC1 | inactive |
| O=C(CSc1nnc(NC(=O)c2ccc3c(c2)OCO3)s1)NCc1ccco1 | inactive |
| C/C(=N/NC(=O)c1cc(C2CC2)[nH]n1)c1cccs1 | inactive |
| Cn1c(/C=C/c2ccccc2)nc2ccccc21 | inactive |
| COc1cccc(/C=N/NC(=O)c2[nH]nc3c2CCc2ccccc2-3)c1O | inactive |

| Structure (SMILES) | outcome |
| --- | --- |
| Cc1ccc2[nH]c(C(=O)N/N=C/c3ccccc3O)c(C)c2c1 | inactive |
| Cn1c(=O)c2c(ncn2CC(=O)Nc2cc(S(=O)(=O)N3CCCCC3)ccc2O)n(C)c1=O | inactive |
| COc1ccc(CCNC(=O)CSc2ccsc2[N+](=O)[O-])cc1OC | inactive |
| COC(=O)C(NS(=O)(=O)c1ccc(N2CCCC2=O)cc1)c1ccccc1 (stereo unspecified) | inactive |
| CC(C)(C)c1nc2c(s1)CCc1onc(-c3ccc(Br)cc3)c1-2 | inactive |
| CN(C)c1ccc(C=Cc2ccnc3c(O)cccc23)cc1 | inactive |
| COc1ccc(S(=O)(=O)N2CCN(CC(=O)Nc3ccc(C)c(F)c3)CC2)cc1 | inactive |
| C/C(=N/NC(=O)c1ccc(C(C)(C)C)cc1)c1ccccn1 | inactive |
| CC(=NNC(=S)Nc1ccccc1)c1ccccn1 | inactive |
| CC(=NNC(=S)Nc1ccccc1Cl)c1ccccn1 | inactive |
| Cc1cnc(NC(=O)c2ccccn2)s1 | inactive |
| CCOc1cc(C(=O)OC(C)C(=O)Nc2ncc(Cl)cc2Cl)ccc1OCC(=O)N1CCOCC1 (stereo unspecified) | inactive |
| CCCCCC(=O)N1C[C@@H](O)[C@H](n2cc(C3CC3)nn2)C[C@@H]1c1ccc(C)cc1 | inactive |
| O=C(Nc1cnc2ccccn2c1=O)c1ccc(Cl)cc1Cl | inactive |
| O=C(O)/C=C/c1ccc2ccccc2n1 | inactive |
| Cc1cc(C)nc(N/C(=N\S(=O)(=O)Cc2ccccc2)Nc2ccccc2Br)n1 | inactive |
| O=C1OCC2=C1C(c1ccc3c(c1)OCO3)c1cc3c(cc1O2)OCO3 (stereo unspecified) | inactive |
| Cc1nc(Nc2nc3ccccc3o2)nc2c1CCC2 | inactive |
| Cc1cccc(C)c1Nc1nc2ccccc2o1 | inactive |
| O=[N+]([O-])c1ccc2ncnc(N3CCN(Cc4ccc5c(c4)OCO5)CC3)c2c1 | inactive |
| CC(=C/c1ccccc1)/C=N/n1c(-c2ccncc2)n[nH]c1=S | inactive |
| CCOC(=O)c1ccc(NC(=O)CSc2nc(N3CCOCC3)nc(N3CCOCC3)n2)cc1 | inactive |
| Cc1ccc(S(=O)(=O)N2c3ccccc3-c3c(ssc3=S)C2(C)C)cc1 | inactive |
| Cc1cccc(-n2ncc3c(N4CCOCC4)ncnc32)c1 | inactive |
| O=C(Cc1cccc2ccccc12)Nc1ccc(-c2cc3ccccc3oc2=O)cc1 | inactive |
